MEKK2mut PB1 HTS = MEK5 binding signal on mutant MEKK2 PB1, primary screen, biochemical, multiplex bead flow cytometry, Alexa488-MEK5; 0.35% of 290,000 active; percent response, % at 10 µM; Alexa488-MEK5 binding to MEKK2 mutant; in the data active = percent response above about 24%, passing the limit was not always enough
MEKK3 PB1 HTS = modulators of MEKK3-MEK5 PB1 binding, primary screen, biochemical, wildtype MEKK3, multiplex bead flow cytometry, Alexa488-MEK5. bead-based flow cytometry, Alexa488-MEK5 binding to MEKK3; actives lie on both sides; 0 = blocked by unlabeled MEK5, 100 = vehicle. Mitogen-activated protein kinase kinase kinase 3 (Homo sapiens), Q99759. binding response (% of control), % at 10 µM. 1.4% of 290,000 active;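 active = binding response more than 3 SD above or below the average of its plate-row segment, actives on both sides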;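 note: Alexa488 bead fluorescence after subtracting the streptavidin-only scavenger bead signal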
Target sequence (Q99759 whole entry, looked up): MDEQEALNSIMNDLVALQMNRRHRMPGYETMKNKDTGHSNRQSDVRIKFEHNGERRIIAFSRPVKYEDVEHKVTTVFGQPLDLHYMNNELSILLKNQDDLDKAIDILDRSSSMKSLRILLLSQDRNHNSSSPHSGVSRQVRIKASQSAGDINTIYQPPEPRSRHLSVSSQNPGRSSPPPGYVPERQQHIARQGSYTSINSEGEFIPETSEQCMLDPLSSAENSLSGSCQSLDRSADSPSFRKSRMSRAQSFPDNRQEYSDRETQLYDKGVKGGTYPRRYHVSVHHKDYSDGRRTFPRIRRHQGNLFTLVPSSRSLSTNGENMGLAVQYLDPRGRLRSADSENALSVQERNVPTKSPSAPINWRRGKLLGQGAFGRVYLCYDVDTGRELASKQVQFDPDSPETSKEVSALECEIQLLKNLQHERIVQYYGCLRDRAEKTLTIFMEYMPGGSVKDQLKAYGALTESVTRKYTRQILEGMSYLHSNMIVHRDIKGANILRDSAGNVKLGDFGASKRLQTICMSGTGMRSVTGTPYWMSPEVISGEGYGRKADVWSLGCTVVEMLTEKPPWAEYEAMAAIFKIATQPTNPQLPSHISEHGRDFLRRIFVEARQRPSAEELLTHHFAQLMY
CRFBP-R2 agonist = agonists of CRF-BP/CRF-R2 complex, primary screen, cell-based, HEK293, calcium dye fluorescence, uHTS; 0.46% of 350,000 active; AID 588473, 2011; calcium dye fluorescence (FLIPR); percent of saturating CRF peptide response; activation, % at 13.2 µM; CRF-binding protein / CRF receptor 2 complex (human);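 active = activation of at least 50%, plus an integration ratio under a set limit after plate pattern correction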
CRFBP-R2 block = antagonists of CRF-BP/CRF-R2 complex, primary screen, cell-based, HEK293, calcium dye fluorescence, uHTS. CRF-induced calcium fluorescence. inhibition, % at 11.8 µM. 0.59% of 350,000 active;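 active = inhibition of the ligand-induced calcium signal above about 50% at the single tested concentration, limit read from the data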
ABCB6 inh 2 = ABCB6 transporter inhibitors, primary screen, K562-ABCB6 cells, flow cytometry, MLPCN library; ATP-binding cassette sub-family B member 6 (Homo sapiens), Q9NP58; fluorescence ratio to DMSO, % at 10 µM; K562-ABCB6 porphyrin accumulation, 1 h; hits give low values; 0.19% of 360,000 active;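 active = fluorescence ratio to DMSO below 75%, the collection mean minus 3 SD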;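 note: signal is porphyrin accumulated inside mitochondria; lower ratio means ABCB6 inhibition with less porphyrin fluorescence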
MEKK2 WT-MEK5 = modulators of MEK5 binding to wildtype MEKK2, primary screen, biochemical, multiplex bead flow cytometry, Alexa488-MEK5; Mitogen-activated protein kinase kinase kinase 2 (Homo sapiens), Q9Y2U5; Alexa488-MEK5 binding to MEKK2 WT; actives lie on both sides; binding response (% of control), % at 10 µM; 1.1% of 290,000 active; in the data active = binding response below about 67% or above about 130%
MEKK2wt confirm = modulators of MEK5 binding to wildtype MEKK2, confirmation, biochemical, single concentration, multiplex bead flow cytometry | 2.4% of 5,900 active | binding response (% of control), % at 10 µM | Alexa488-MEK5 binding to MEKK2 WT; actives lie on both sides | shares compounds with MEKK3 PB1 HTS; in the data active = binding response below about 16% or above about 210%; inactive = in between
MEKK2mut-MEK5 = mutant MEKK2 PB1-MEK5 binding signal retest – biochemical, single concentration, multiplex bead flow cytometry, confirmation; percent response, % at 10 µM; 2% of 5,900 active; shares compounds with MEKK3 PB1 HTS; Alexa488-MEK5 binding to MEKK2 mutant; in the data active = percent response mostly above about 71%, no sharp cut-off; inactive = mostly below about 38%;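 note: higher means compound restores mutant binding toward wildtype level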
MEKK3 confirm = MEKK3 wild-type PB1 binding to MEK5, inhibitors, confirmation, biochemical, bead multiplex flow cytometry, single concentration, wildtype; binding response (% of control), % at 10 µM; 1.8% of 5,900 active; AID 1894, 2009; Alexa488-MEK5 binding to MEKK3; hits give low values; shares compounds with MEKK3 PB1 HTS;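 active = binding response below 72% of control, or above a set upper limit, though filed actives all read lower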;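 note: lower values mean stronger disruption of MEK5 binding to MEKK3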
A number is an active result; – = inactive; · = no result shown; [ ] = dose if it differs, or a comment. Rows were chosen to be rich in hits. Some 2.9% of all compounds tested hit in one or more screens of this group.

SMILES	MEKK2mut PB1 HTS	MEKK3 PB1 HTS	CRFBP-R2 agonist	CRFBP-R2 block	ABCB6 inh 2	MEKK2 WT-MEK5	MEKK2wt confirm	MEKK2mut-MEK5	MEKK3 confirm
CC1C(=O)C(C)C(c2ccc(Br)cc2)NC1c1ccc(Br)cc1 (stereo not given)	–	–	–	–	–	–	·	·	·
O=C(CSCc1ccc(Cl)cc1)Nc1cc([N+](=O)[O-])ccc1O	–	–	–	–	–	–	·	·	·
Nc1ccccc1NC(=O)c1ccccc1N	–	3.0[inhibitor]	–	–	–	3.0[inhibitor]	–	–	–
O=C(O)c1ccc2c(=O)n3c(nc2c1)/C(=C/c1ccccc1Br)CC3	–	–	–	–	–	–	·	·	·
CCCC(=O)NC(NC(=S)Nc1ccc(S(N)(=O)=O)cc1)C(Cl)(Cl)Cl (stereo not given)	–	131.0	–	–	–	–	–	–	–
CCOC(=O)[C@]12CCC=C1N(Cc1ccco1)C(=O)[C@H](CC(=O)NCc1cccs1)C2	·	·	·	·	–	·	·	·	·
COc1ccc(NC(=O)N2CCN(c3cccc(C(F)(F)F)c3)CC2)cc1	–	0.0[inhibitor]	–	–	·	0.0[inhibitor]	–	–	–
COc1ccc(C(=O)OC2C(OC)OCC(O)C2O)cc1 (stereo not given)	·	·	–	–	–	·	·	·	·
O=C(c1ccccc1)N1N=C(c2ccco2)CC1c1cccs1 (stereo not given)	–	–	–	–	–	–	·	·	·
CCCCc1ncc(CN2CCC(n3nccc3NC(=O)c3ccccc3Cl)CC2)[nH]1	–	–	–	–	–	–	·	·	·
Cc1csc2ncc(C(=O)NCCC(c3ccccc3)c3ccccc3)c(=O)n12	–	130	–	–	–	–	–	–	–
NS(=O)(=O)c1ccc(CCNC(=O)CN2CCN(Cc3cccc4ccccc34)CC2)cc1	–	–	–	–	–	–	·	·	·
O=C(CSc1nc2ccccc2s1)Nc1cc(S(=O)(=O)N2CCOCC2)ccc1Cl	–	129	–	–	–	–	–	–	–
O=C(O)c1ccc(CSc2nnc(-c3ccc(Cl)cc3)o2)cc1	–	–	–	–	–	–	·	·	·
CCN(Cc1ccccc1)S(=O)(=O)c1ccc(C(=O)N(CCCN(C)C)c2nc3cc(C)cc(C)c3s2)cc1	·	·	–	–	–	·	·	·	·
Cc1c(Br)c([N+](=O)[O-])nn1CC(=O)NC1CCCCCC1	–	–	–	–	–	–	·	·	·
O=C1NC[C@H](CCCCN2C[C@H](Cc3ccccc3)N(CC3CCCCC3)C(=O)C2=O)N(CC2CCCCC2)C1=O	·	·	·	·	–	·	·	·	·
Cn1nc(-c2ccc(Cl)cc2)c2cc(C(=O)NCCN3CCOCC3)sc21	–	–	–	–	–	136	–	–	–
CC(NC(=O)/C=C/c1ccco1)c1nc2ccccc2n1Cc1ccccc1F (stereo not given)	–	135	–	–	–	–	–	–	–
CCOC(=O)C1CCN(C(=O)CCS(=O)(=O)c2ccc3c(c2)CCN3C(C)=O)CC1	–	126	–	–	–	–	–	–	–
O=S1(=O)CC(N2CCN(CC3CC3)CC2)CN1Cc1ccc(F)cc1 (stereo not given)	·	·	·	·	–	·	·	·	·
